Results taken from PubChem BioAssay AID1159580 (chemical genetic matrix, 2015).
Out of some 5,500 compounds screened, about 2,000 (36%) were called active. Not shown: some 18% with an inconclusive outcome. No stated cut-off is given here; in the data, active means normalized growth mostly below about 0.91 (no sharp cut-off); inconclusive means no clear call, values can overlap the other calls; inactive means mostly above about 0.92. This is one part of the list.

Experiment: chemical genetic growth profiling, strain panel (AID 1159580);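 further: tested at 20 µM; growth read once vehicle control cultures reached saturation at 30 °C; 1 = growth at the plate median or of vehicle wells; lower values mean less growth of the strain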
Conditions: growth OD

Measured: normalized growth

c1ccc(CC2=NCCN2)cc1
inactive: S. cerevisiae deletion strains, locus YJR075W, strain HOC1, active compounds read low 1 | S. cerevisiae deletion strains, locus YKL160W, strain elf1, active compounds read low 1.03 | S. cerevisiae deletion strains, locus YKL190W, strain CNB1, active compounds read low 0.998 | S. cerevisiae deletion strains, locus YKR001C, strain vps1, active compounds read low 0.913 | S. cerevisiae deletion strains, locus YKR026C, strain gcn3, active compounds read low 1.03 | S. cerevisiae deletion strains, locus YKR091W, strain srl3, active compounds read low 1.01 | S. cerevisiae deletion strains, locus YLL001W, strain dnm1, active compounds read low 1.01 | S. cerevisiae deletion strains, locus YLL026W, active compounds read low 1.02 | S. cerevisiae deletion strains, locus YLL041C, strain sdh2, active compounds read low 1.01 | S. cerevisiae deletion strains, locus YLR027C, strain aat2, active compounds read low 1.02 | S. cerevisiae deletion strains, locus YLR039C, strain RIC1, active compounds read low 0.931 | S. cerevisiae deletion strains, locus YLR058C, strain SHM2, active compounds read low 0.984 | S. cerevisiae deletion strains, locus YLR113W, strain HOG1, active compounds read low 0.957 | S. cerevisiae deletion strains, locus YLR221C, strain rsa3, active compounds read low 0.997 | S. cerevisiae deletion strains, locus YLR258W, strain gsy2, active compounds read low 1.01 | S. cerevisiae deletion strains, locus YLR262C, strain YPT6 (second series), active compounds read low 1.03 | S. cerevisiae deletion strains, locus YLR262C, strain YPT6, active compounds read low 0.927 | S. cerevisiae deletion strains, locus YLR268W, strain sec22, active compounds read low 0.905 | S. cerevisiae deletion strains, locus YLR320W, strain mms22, active compounds read low 0.989 | S. cerevisiae deletion strains, locus YLR330W, strain CHS5, active compounds read low 0.97 | S. cerevisiae deletion strains, locus YLR342W, strain FKS1 (second series), active compounds read low 1.01 | S. cerevisiae deletion strains, locus YLR342W, strain FKS1, active compounds read low 1.03 | S. cerevisiae deletion strains, locus YLR357W, strain rsc2, active compounds read low 1.03 | S. cerevisiae deletion strains, locus YLR370C, strain arc18, active compounds read low 1.01 | S. cerevisiae deletion strains, locus YLR371W, strain rom2, active compounds read low 0.909 | S. cerevisiae deletion strains, locus YLR384C, strain iki3, active compounds read low 1.03 | S. cerevisiae deletion strains, locus YLR418C, strain cdc73, active compounds read low 1.01 | S. cerevisiae deletion strains, locus YML016C, strain PPZ1, active compounds read low 1.01 | S. cerevisiae deletion strains, locus YML032C, strain rad52, active compounds read low 0.915 | S. cerevisiae deletion strains, locus YML120C, strain ndi1, active compounds read low 1.01 | S. cerevisiae deletion strains, locus YMR058W, strain fet3, active compounds read low 1.03 | S. cerevisiae deletion strains, locus YMR125W, strain sto1, active compounds read low 1.01 | S. cerevisiae deletion strains, locus YMR129W, active compounds read low 1.02 | S. cerevisiae deletion strains, locus YMR205C, strain PFK2, active compounds read low 1 | S. cerevisiae deletion strains, locus YMR223W, strain ubp8, active compounds read low 0.916 | S. cerevisiae deletion strains, locus YMR231W, strain pep5, active compounds read low 1.01 | S. cerevisiae deletion strains, locus YMR263W, strain SAP30, active compounds read low 0.978 | S. cerevisiae deletion strains, locus YMR307W, strain GAS1, active compounds read low 1.03 | S. cerevisiae deletion strains, locus YNL067W, strain RPL9B, active compounds read low 0.957 | S. cerevisiae deletion strains, locus YNL071W, strain lat1, active compounds read low 1.03 | S. cerevisiae deletion strains, locus YNL128W, strain TEP1, active compounds read low 1.01 | S. cerevisiae deletion strains, locus YNL153C, strain GIM3, active compounds read low 0.987 | S. cerevisiae deletion strains, locus YNL183C, strain NPR1, active compounds read low 0.943 | S. cerevisiae deletion strains, locus YNL209W, strain ssb2, active compounds read low 1.02 | S. cerevisiae deletion strains, locus YNL233W, strain BNI4, active compounds read low 0.98 | S. cerevisiae deletion strains, locus YNL248C, strain rpa49, active compounds read low 1.05 | S. cerevisiae deletion strains, locus YNL322C, strain KRE1 (second series), active compounds read low 1.01 | S. cerevisiae deletion strains, locus YNL322C, strain KRE1, active compounds read low 0.987 | S. cerevisiae deletion strains, locus YNR049C, strain mso1, active compounds read low 0.996 | S. cerevisiae deletion strains, locus YOL006C, strain TOP1, active compounds read low 1.09 | S. cerevisiae deletion strains, locus YOL012C, strain htz1 1.4 | S. cerevisiae deletion strains, locus YOR001W, strain rrp6, active compounds read low 1 | S. cerevisiae deletion strains, locus YOR061W, strain CKA2, active compounds read low 0.986 | S. cerevisiae deletion strains, locus YOR069W, strain VPS5, active compounds read low 0.968 | S. cerevisiae deletion strains, locus YOR070C, strain gyp1, active compounds read low 0.998 | S. cerevisiae deletion strains, locus YOR080W, strain dia2, active compounds read low 1.02 | S. cerevisiae deletion strains, locus YOR083W, strain WHI5, active compounds read low 0.976 | S. cerevisiae deletion strains, locus YOR106W, strain vam3, active compounds read low 1.03 | S. cerevisiae deletion strains, locus YOR136W, strain idh2, active compounds read low 0.937 | S. cerevisiae deletion strains, locus YOR184W, strain ser1, active compounds read low 0.899 | S. cerevisiae deletion strains, locus YOR231W, strain MKK1, active compounds read low 0.976 | S. cerevisiae deletion strains, locus YOR265W, strain rbl2, active compounds read low 0.99 | S. cerevisiae deletion strains, locus YOR270C, strain vph1, active compounds read low 1.11 | S. cerevisiae deletion strains, locus YOR290C, strain snf2, active compounds read low 1 | S. cerevisiae deletion strains, locus YPL051W, strain arl3, active compounds read low 0.989 | S. cerevisiae deletion strains, locus YPL055C, strain LGE1, active compounds read low 0.995 | S. cerevisiae deletion strains, locus YPL078C, strain atp4, active compounds read low 1.04 | S. cerevisiae deletion strains, locus YPL106C, strain sse1, active compounds read low 1.02 | S. cerevisiae deletion strains, locus YPL240C, strain hsp82, active compounds read low 1.02 | S. cerevisiae deletion strains, locus YPL241C, strain CIN2, active compounds read low 0.99 | S. cerevisiae deletion strains, locus YPL256C, strain CLN2, active compounds read low 0.941 | S. cerevisiae deletion strains, strain wtn01, active compounds read low 0.917 | S. cerevisiae strains, strain wild type, active compounds read low 1
active: S. cerevisiae deletion strains, locus YKL009W, strain mrt4, active compounds read low 0.695 | S. cerevisiae deletion strains, locus YKL068W, active compounds read low 0.837 | S. cerevisiae deletion strains, locus YKL085W, strain MDH1 (second series), active compounds read low 0.836 | S. cerevisiae deletion strains, locus YKL085W, strain MDH1, active compounds read low 0.836 | S. cerevisiae deletion strains, locus YLR102C, strain apc9, active compounds read low 0.897 | S. cerevisiae deletion strains, locus YML124C, strain tub3, active compounds read low 0.904 | S. cerevisiae deletion strains, locus YMR078C, strain ctf18, active compounds read low 0.907 | S. cerevisiae deletion strains, locus YNL250W, strain rad50, active compounds read low 0.822 | S. cerevisiae deletion strains, locus YNL271C, strain bni1, active compounds read low 0.837 | S. cerevisiae deletion strains, locus YNL298W, strain CLA4, active compounds read low 0.79 | S. cerevisiae deletion strains, locus YNL307C, strain MCK1, active compounds read low 0.877 | S. cerevisiae deletion strains, locus YNR052C, strain pop2, active compounds read low 0.911 | S. cerevisiae deletion strains, locus YOL147C, strain pex11, active compounds read low 0.915 | S. cerevisiae deletion strains, locus YOR144C, strain elg1, active compounds read low 0.917 | S. cerevisiae deletion strains, locus YOR316C, strain cot1, active compounds read low 0.919 | S. cerevisiae deletion strains, locus YPR119W, strain clb2, active compounds read low 0.896 | S. cerevisiae deletion strains, locus YPR141C, strain kar3, active compounds read low 0.767 | S. cerevisiae deletion strains, locus YPR163C, strain tif3, active compounds read low 0.885 | S. cerevisiae deletion strains, locus YPR167C, strain met16, active compounds read low 0.906
